From the supplement of paper PMC11732987, “Enantioselective OTUD7B fragment discovery through chemoproteomics screening and high-throughput optimisation” (Communications Chemistry, 2025)

Experiments:
Experiment in all cases: log2 ratio of Biotin-Ahx-Ub-VS probe labelling (fragment/DMSO); higher = less target engagement (more negative = stronger competition), active = hit call of the paper (q ≤ 0.05, log2 ratio ≤ -1)
Conditions in all cases: compound concentration: 200 uM; treatment time: 3 h
[1] = target: T1, OTUD6B (UniProt Q8N6M0)
T1 sequence (whole entry): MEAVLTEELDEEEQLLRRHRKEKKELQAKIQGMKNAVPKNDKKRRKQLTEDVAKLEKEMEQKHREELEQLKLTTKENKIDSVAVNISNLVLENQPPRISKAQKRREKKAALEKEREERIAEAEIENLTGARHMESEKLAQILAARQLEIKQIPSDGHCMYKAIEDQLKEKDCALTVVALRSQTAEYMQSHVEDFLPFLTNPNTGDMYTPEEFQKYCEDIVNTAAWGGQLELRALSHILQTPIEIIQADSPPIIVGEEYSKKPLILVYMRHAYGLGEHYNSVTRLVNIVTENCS
Summary of the method: (§1)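 HEK293T lysate (495 µg per sample, in Tris/CHAPS/IGEPAL buffer with protease inhibitors) was exposed in triplicate for 3 h to fragment at 200 µM or to vehicle, then to Biotin-Ahx-Ub-VS at 0.5 µM final for 1 h. Labelled DUBs were enriched on NeutrAvidin, digested with LysC and trypsin, and analysed by diaPASEF LC-MS/MS. Spectronaut label-free quantities were normalised to the global median, and values are average log2 ratios of fragment over vehicle from an unpaired t-test. Only proteins with ≥2 unique peptides were used.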

[2] = target: T2, OTUD7B (UniProt Q6GQQ9)
T2 sequence (whole entry): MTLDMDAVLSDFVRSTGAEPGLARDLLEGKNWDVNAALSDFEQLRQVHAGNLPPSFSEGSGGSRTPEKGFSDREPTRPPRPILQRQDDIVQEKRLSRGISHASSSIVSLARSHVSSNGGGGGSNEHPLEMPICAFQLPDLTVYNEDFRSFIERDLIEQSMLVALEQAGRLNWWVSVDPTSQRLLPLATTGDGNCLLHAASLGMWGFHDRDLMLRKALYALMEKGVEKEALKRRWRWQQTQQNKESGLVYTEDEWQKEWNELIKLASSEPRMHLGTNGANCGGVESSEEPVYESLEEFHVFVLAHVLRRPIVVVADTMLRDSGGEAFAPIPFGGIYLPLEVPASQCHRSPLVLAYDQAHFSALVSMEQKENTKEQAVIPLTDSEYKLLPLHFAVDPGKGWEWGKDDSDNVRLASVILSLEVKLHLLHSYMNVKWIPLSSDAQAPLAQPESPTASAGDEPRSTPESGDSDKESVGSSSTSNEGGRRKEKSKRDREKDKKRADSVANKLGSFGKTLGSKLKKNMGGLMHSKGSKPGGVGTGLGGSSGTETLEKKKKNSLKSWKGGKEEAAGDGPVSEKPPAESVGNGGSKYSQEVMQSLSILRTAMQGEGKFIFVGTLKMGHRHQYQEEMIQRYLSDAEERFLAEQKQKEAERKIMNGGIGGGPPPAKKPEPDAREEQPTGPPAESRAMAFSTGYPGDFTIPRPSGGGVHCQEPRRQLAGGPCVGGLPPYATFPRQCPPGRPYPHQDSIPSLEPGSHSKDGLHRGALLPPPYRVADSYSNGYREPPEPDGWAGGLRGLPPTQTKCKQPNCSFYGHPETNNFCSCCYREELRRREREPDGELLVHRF
Summary of the method: as §1

[3] = target: PRPF8 (UniProt Q6P2Q9)
Summary of the method: as §1

[4] = target: T3, PSMD7 (UniProt P51665)
T3 sequence (whole entry): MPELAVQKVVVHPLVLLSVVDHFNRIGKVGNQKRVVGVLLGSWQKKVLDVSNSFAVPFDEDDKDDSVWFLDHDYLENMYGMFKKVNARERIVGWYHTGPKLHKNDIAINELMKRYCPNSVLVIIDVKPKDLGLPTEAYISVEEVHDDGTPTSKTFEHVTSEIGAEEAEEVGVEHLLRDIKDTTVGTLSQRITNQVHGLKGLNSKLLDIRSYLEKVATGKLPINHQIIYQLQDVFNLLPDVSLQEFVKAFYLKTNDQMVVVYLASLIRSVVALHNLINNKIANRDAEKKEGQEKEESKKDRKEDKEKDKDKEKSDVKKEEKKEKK
Summary of the method: as §1

[5] = target: UCHL1 (UniProt P09936)
Chain of UCHL1 (P09936 whole entry, looked up): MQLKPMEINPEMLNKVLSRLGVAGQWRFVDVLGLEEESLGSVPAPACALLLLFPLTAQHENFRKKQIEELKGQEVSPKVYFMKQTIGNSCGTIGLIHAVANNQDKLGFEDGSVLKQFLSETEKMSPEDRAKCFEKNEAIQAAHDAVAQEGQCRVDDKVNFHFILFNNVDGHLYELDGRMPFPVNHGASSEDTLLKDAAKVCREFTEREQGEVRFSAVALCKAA
Summary of the method: as §1

[6] = target: T4, UCHL3 (UniProt P15374)
T4 sequence (whole entry): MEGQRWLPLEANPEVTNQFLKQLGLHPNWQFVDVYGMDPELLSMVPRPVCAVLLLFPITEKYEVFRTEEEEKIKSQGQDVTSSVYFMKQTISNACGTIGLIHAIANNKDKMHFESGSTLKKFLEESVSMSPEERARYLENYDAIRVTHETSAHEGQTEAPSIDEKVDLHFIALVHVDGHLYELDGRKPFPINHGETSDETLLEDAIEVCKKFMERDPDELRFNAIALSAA
Summary of the method: as §1

[7] = target: T5, UCHL5 (UniProt Q9Y5K5)
T5 sequence (whole entry): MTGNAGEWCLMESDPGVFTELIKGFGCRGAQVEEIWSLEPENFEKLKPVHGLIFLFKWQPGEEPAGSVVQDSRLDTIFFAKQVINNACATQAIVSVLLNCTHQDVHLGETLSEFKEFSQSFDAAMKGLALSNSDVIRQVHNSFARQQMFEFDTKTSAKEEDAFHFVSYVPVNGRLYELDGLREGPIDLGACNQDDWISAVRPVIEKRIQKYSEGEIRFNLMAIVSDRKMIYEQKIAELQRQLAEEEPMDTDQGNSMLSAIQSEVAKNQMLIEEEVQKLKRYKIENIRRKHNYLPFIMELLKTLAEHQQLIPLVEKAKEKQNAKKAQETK
Summary of the method: as §1

[8] = target: USP10 (UniProt Q14694)
Chain of USP10 (Q14694 whole entry): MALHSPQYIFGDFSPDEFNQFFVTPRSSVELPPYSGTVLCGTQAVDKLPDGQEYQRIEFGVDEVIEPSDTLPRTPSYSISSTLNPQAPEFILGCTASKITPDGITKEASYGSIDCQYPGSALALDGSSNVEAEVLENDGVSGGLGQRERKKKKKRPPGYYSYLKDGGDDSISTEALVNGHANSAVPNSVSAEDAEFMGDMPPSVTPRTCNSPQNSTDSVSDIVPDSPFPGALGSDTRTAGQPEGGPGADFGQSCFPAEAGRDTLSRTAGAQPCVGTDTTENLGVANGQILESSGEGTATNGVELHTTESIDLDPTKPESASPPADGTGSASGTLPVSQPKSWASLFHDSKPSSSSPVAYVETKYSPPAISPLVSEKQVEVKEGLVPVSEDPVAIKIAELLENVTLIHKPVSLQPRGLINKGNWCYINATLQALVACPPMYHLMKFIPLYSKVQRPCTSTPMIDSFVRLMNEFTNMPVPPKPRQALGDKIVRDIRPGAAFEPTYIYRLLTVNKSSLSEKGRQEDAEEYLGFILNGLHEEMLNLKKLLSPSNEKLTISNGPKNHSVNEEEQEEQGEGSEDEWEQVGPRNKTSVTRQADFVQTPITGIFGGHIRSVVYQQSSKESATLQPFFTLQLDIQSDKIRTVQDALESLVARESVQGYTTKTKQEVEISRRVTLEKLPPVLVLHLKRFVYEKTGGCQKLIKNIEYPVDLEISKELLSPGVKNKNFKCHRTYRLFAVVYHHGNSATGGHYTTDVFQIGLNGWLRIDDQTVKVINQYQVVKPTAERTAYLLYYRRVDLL
Summary of the method: as §1

[9] = target: T6, USP15 (UniProt Q9Y4E8)
T6 sequence (whole entry): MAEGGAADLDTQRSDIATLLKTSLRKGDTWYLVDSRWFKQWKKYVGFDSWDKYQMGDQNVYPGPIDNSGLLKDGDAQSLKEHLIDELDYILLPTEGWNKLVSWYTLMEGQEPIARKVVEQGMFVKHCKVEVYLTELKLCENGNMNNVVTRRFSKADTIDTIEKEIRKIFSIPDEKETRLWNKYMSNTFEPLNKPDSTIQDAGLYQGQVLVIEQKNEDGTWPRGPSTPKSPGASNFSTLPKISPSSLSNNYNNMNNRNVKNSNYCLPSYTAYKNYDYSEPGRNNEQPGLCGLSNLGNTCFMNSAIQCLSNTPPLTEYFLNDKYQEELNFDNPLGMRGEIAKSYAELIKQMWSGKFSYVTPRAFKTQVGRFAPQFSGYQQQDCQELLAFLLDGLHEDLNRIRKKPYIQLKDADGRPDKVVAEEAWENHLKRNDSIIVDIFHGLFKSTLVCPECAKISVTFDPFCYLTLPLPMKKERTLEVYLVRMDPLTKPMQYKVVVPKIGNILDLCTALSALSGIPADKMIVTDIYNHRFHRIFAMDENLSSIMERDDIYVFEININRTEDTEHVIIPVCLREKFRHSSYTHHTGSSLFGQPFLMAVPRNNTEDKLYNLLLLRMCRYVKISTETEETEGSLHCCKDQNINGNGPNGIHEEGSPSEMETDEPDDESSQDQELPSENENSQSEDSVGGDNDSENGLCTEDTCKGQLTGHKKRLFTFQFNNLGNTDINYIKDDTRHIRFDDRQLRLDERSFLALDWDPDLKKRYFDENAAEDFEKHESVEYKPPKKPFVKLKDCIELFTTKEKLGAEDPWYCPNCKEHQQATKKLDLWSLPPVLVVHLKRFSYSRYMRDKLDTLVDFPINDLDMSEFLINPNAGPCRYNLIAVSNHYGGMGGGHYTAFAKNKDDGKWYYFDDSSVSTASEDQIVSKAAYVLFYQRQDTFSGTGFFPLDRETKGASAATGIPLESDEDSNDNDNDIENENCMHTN
Summary of the method: as §1

[10] = target: USP16 (UniProt Q9Y5T5)
Chain of USP16 (Q9Y5T5 whole entry, looked up): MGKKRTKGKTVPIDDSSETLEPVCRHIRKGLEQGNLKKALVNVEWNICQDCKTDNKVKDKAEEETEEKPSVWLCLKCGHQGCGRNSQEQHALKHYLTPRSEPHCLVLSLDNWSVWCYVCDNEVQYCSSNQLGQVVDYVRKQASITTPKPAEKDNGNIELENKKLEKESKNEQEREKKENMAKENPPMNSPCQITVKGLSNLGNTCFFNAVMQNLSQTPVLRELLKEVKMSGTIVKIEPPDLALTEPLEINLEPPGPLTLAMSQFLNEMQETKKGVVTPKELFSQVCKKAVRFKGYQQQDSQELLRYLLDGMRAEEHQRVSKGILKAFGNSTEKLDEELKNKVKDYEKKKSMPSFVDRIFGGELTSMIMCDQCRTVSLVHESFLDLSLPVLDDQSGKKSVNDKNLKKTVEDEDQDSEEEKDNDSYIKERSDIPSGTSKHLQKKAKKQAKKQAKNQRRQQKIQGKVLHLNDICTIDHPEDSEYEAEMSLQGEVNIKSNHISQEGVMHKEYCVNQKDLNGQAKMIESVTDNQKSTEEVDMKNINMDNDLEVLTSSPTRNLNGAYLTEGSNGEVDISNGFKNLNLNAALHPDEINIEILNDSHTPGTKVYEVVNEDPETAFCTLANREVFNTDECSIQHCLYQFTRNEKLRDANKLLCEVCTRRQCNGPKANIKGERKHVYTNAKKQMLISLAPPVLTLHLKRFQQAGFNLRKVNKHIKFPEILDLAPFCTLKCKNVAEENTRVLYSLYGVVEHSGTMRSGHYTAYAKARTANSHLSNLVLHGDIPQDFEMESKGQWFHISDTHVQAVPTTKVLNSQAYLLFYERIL
Summary of the method: as §1

Measured: log2 ratio of Biotin-Ahx-Ub-VS probe labelling

O=C(CCl)N1CCOCC1C1CC1 (stereo not given)
inactive: [1] -0.211 | [2] -0.512 | [3] -0.182 | [4] -0.142 | [6] 0.225 | [7] -0.257 | [8] -0.0983 | [9] -0.122 | [10] -0.345
active: [5] -1.92
